Measurements: PubChem BioAssay (NCI)
This is part of a sample that, as a whole, favours compounds with a hit. Of some 83,000 tested, about 20% had one in any assay.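 Method: cells in 96-well plates; compound added at one concentration; 48 h incubation; percent growth measured; values under 10 scored active.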 A number with no mark means an inactive call. Calls of active or inactive are those of the source.

What was measured:
Assay in all cases: NCI-60 one-dose screen, 48 h (100 = growth as untreated, 0 = no growth, -100 = all killed)
Details in all cases: 10 µM unless noted
[1] = test system: RPMI-8226 leukemia
[2] = test system: OVCAR-8 ovarian
[3] = test system: OVCAR-5 ovarian
[4] = test system: OVCAR-4 ovarian
[5] = test system: SK-OV-3 ovarian
[6] = test system: IGROV1 ovarian
[7] = test system: OVCAR-3 ovarian
[8] = test system: HS 578T breast
[9] = test system: NCI/ADR-RES ovarian
[10] = test system: T-47D breast

| SMILES | growth [1] | growth [2] | growth [3] | growth [4] | growth [5] | growth [6] | growth [7] | growth [8] | growth [9] | growth [10] |
| --- | --- | --- | --- | --- | --- | --- | --- | --- | --- | --- |
| COc1cc(C(=O)O/N=C(\N)Cc2cccc3ccccc23)cc(OC)c1OC | -36.4% (active) | 1.62% (active) | 48% | 66.8% | 69.2% | 46.9% | 6.38% (active) | 26% | 59.8% | -73.1% (active) |
| Oc1[nH]c2ccccc2c1N=Nc1nnc2n1N=C(c1ccccc1)CS2 | 92.8% | 59.1% | 101% | 59.6% | 89.8% | 97.5% | 88.4% | 72% | 105% | 64.3% |
| CCOC(=O)c1cnc2ccc(Cl)cc2c1NCCCN(C)C | -3.54% (active) | -3.54% (active) | 53.8% | -12.1% (active) | 14.5% | -16.2% (active) | 18.8% | 33% | 7.93% (active) | 14.6% |
| Cc1nc(Nc2ccccn2)sc1C(=O)/C=C/c1ccc(Cl)cc1 | 12% | 10.1% | 38.7% | 54% | 26.9% | 13.9% | -23.2% (active) | 18.5% | 3.2% (active) | 58.1% |
| O=C(Nc1ccc(Cl)cc1F)c1cc(Br)ccc1O | -13.5% (active) | 9.53% (active) | 22% | 14.4% | -0.537% (active) | 19.5% | 9.61% (active) | 1.54% (active) | 7.03% (active) | -14% (active) |
| OC(CNC1CCCCC1)Cn1c2ccc(I)cc2c2cc(I)ccc21 (stereo not given) | 52.2% | 70.9% | 82.9% | 77% | 91.6% | 70.8% | 65.7% | 79.6% | 62.8% | 81.3% |
| O=C(c1ccccc1)N(C(=S)NCCc1ccc(Cl)cc1)c1ccc(Cl)cc1 | 62.5% | 41.1% | 81.3% | 88.8% | 104% | 87.4% | 27.7% | 62.5% | 101% | 45.5% |
| COc1ccc(-c2cc(=O)c3c(OC)c4ccoc4c(/C=C/C=O)c3o2)cc1 | 0.179% (active) | 28.5% | 77.1% | 37.2% | 84% | 72.7% | 18.3% | 39.2% | 33.5% | 1.64% (active) |
| COc1cc(C2C(C#N)=C(N)OC3=C2C(=O)c2ccccc2C3=O)cc(OC)c1OC (stereo not given) | 18.5% | 17.4% | 44% | 74.1% | 29.9% | 47.7% | 3.34% (active) | 8.28% (active) | 70.5% | 67.3% |
| Cn1nc(C(C)(C)C)cc1NC(=O)Cc1ccc(/C=C2\C(=O)Nc3ccccc32)cc1 | 28.7% | 54.6% | 107% | 47.6% | 60.7% | 59% | 64.5% | 74.7% | 66.9% | 14.9% |
| CN1CCN(Cc2ccc(C(=O)Nc3cncc(C#Cc4cnc5cccnn45)c3)cc2C(F)(F)F)CC1 | 29% | 78.7% | 47.2% | 41.8% | 78.9% | 31.5% | 63.3% | 54.8% | 91.6% | 81.2% |
| CC(=O)Nc1nc2c(s1)CCc1c-2cn(S(=O)(=O)c2ccccc2)c1-c1ccccc1 | 57.7% | 79.7% | 97.4% | 84.3% | 101% | 97.2% | 80.5% | 91.3% | 49.7% | 49.3% |
| Cc1ccc(S(=O)(=O)c2c(COC(=O)c3cccc(C)c3)c(-c3ccccc3)nn2C)cc1 | 78.5% | 88.5% | 115% | -59% (active) | 104% | 80.9% | -77.9% (active) | 99.9% | 106% | -64.3% (active) |
